Results from the supplement of paper PMC3414501.
Counter-ions that a name gives are not always drawn.

Assays:
[1] = test system: S. cerevisiae SK1 pCDA2-eGFP (USY613), sporulating; experiment: CDA2-GFP sporulation assay sensitivity score (z-score vs DMSO controls); higher = stronger inhibition of sporulation, active = hit call of the paper;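 note: active if sensitivity score above 5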
[2] = test system: S. cerevisiae NKY1551 his4x/his4B, sporulating; experiment: HIS4 meiotic recombination assay sensitivity score (z-score vs DMSO controls); higher = stronger inhibition of sporulation/recombination, active = hit call of the paper;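 note: active if sensitivity score above 5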
[3] = test system: S. cerevisiae AD1-9 (efflux-pump deficient), vegetative growth in YPD; experiment: growth sensitivity score (doubling time z-score vs DMSO controls); higher = slower growth, strongly negative scores also mark growth inhibition (complete suppression), active = hit call of the paper
In short: (§1)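 Yeast (Saccharomyces cerevisiae BY4741 and AD1-9) was grown in rich medium in microtiter plates from a starting OD600 of 0.065, with optical density read every 15 min over 24 hours. The growth sensitivity score was the difference between compound and solvent-only means, divided by the solvent-only standard deviation. Every experiment had eight solvent-only wells.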

[4] = test system: S. cerevisiae BY4741 (wild-type), vegetative growth in YPD; experiment: as above
In short: as §1

## Fc1ccc([C@@H]2CCNC[C@H]2COc2ccc3c(c2)OCO3)cc1 [Paroxetine] (stock concentration (mM, diluted 1:100): 8.8)
[1]
  CDA2-GFP sporulation assay sensitivity score: -1.35 (inactive)
[2]
  HIS4 meiotic recombination assay sensitivity score: 9.22 (active)
[3]
  growth sensitivity score: 118 (active)
[4]
  growth sensitivity score: 1.33 (inactive)

## CC1(C)S[C@@H]2[C@H](/N=C/N3CCCCCC3)C(=O)N2[C@H]1C(=O)O [Mecillinam] (stock concentration (mM, diluted 1:100): 10)
[1]
  CDA2-GFP sporulation assay sensitivity score: 0.59 (inactive)
[2]
  HIS4 meiotic recombination assay sensitivity score: -0.86 (inactive)
[3]
  growth sensitivity score: -0.02 (inactive)
[4]
  growth sensitivity score: 1.05 (inactive)

## COc1ccc2cc([C@H](C)C(=O)O)ccc2c1 [Naproxen sodium] (stock concentration (mM, diluted 1:100): 10)
[1]
  CDA2-GFP sporulation assay sensitivity score: 1.69 (inactive)
[2]
  HIS4 meiotic recombination assay sensitivity score: -0.09 (inactive)
[3]
  growth sensitivity score: 1.41 (inactive)
[4]
  growth sensitivity score: -0.72 (inactive)

## CO[C@H]1/C=C/O[C@@]2(C)Oc3c(C)c(O)c4c(O)c(c5c(nc6cc(C)ccn65)c4c3C2=O)NC(=O)/C(C)=C\C=C\[C@H](C)[C@H](O)[C@@H](C)[C@@H](O)[C@@H](C)[C@H](OC(C)=O)[C@@H]1C [Rifaximin] (stock concentration (mM, diluted 1:100): 10)
[1]
  CDA2-GFP sporulation assay sensitivity score: 4.99 (inactive)
[2]
  HIS4 meiotic recombination assay sensitivity score: -0.87 (inactive)
[3]
  growth sensitivity score: -1.56 (inactive)
[4]
  growth sensitivity score: -1.64 (inactive)

## Nc1ccc(O)c(C(=O)O)c1 [Mesalamine] (stock concentration (mM, diluted 1:100): 10)
[1]
  CDA2-GFP sporulation assay sensitivity score: -1.48 (inactive)
[2]
  HIS4 meiotic recombination assay sensitivity score: -2.13 (inactive)
[3]
  growth sensitivity score: -2.51
[4]
  growth sensitivity score: -0.33 (inactive)

## COCCCC/C(=N\OCCN)c1ccc(C(F)(F)F)cc1 [Fluvoxamine] (stock concentration (mM, diluted 1:100): 7.7)
[1]
  CDA2-GFP sporulation assay sensitivity score: -1.51 (inactive)
[2]
  HIS4 meiotic recombination assay sensitivity score: 8.08 (active)
[3]
  growth sensitivity score: 9.45 (active)
[4]
  growth sensitivity score: 2.43 (active)

## C=C1/C(=C\C=C2/CCC[C@]3(C)[C@@H]([C@H](C)CCCC(C)(C)O)CC[C@@H]23)C[C@@H](O)C[C@@H]1O [Calcitriol] (stock concentration (mM, diluted 1:100): 10)
[1]
  CDA2-GFP sporulation assay sensitivity score: 3.05 (inactive)
[2]
  HIS4 meiotic recombination assay sensitivity score: 2.18 (inactive)
[3]
  growth sensitivity score: 21.1 (active)
[4]
  growth sensitivity score: -0.32 (inactive)

## C#C[C@]1(O)CC[C@H]2[C@@H]3CCc4cc(O)ccc4[C@H]3CC[C@@]21C [Ethynylestradiol] (stock concentration (mM, diluted 1:100): 10)
[1]
  CDA2-GFP sporulation assay sensitivity score: 6.44 (inactive)
[2]
  HIS4 meiotic recombination assay sensitivity score: -1.32 (inactive)
[3]
  growth sensitivity score: 229 (active)
[4]
  growth sensitivity score: 2.85 (active)

## Oc1ccc(C2CNCCc3c2cc(O)c(O)c3Cl)cc1 (configuration not stated) [Fenoldopam mesylate] (stock concentration (mM, diluted 1:100): 7.7)
[1]
  CDA2-GFP sporulation assay sensitivity score: -0.81 (inactive)
[2]
  HIS4 meiotic recombination assay sensitivity score: -0.24 (inactive)
[3]
  growth sensitivity score: -1.09 (inactive)
[4]
  growth sensitivity score: -0.74 (inactive)

## CN1CC(=O)N2[C@H](c3ccc4c(c3)OCO4)c3[nH]c4ccccc4c3C[C@@H]2C1=O [Tadalafil] (stock concentration (mM, diluted 1:100): 10)
[1]
  CDA2-GFP sporulation assay sensitivity score: -4.01 (inactive)
[2]
  HIS4 meiotic recombination assay sensitivity score: -0.28 (inactive)
[3]
  growth sensitivity score: -2.54
[4]
  growth sensitivity score: -1.71 (inactive)

## COc1cc(C(=O)NS(=O)(=O)c2ccccc2C)ccc1Cc1cn(C)c2ccc(NC(=O)OC3CCCC3)cc12 [Zafirlukast] (stock concentration (mM, diluted 1:100): 10)
[1]
  CDA2-GFP sporulation assay sensitivity score: 0.72 (inactive)
[2]
  HIS4 meiotic recombination assay sensitivity score: 1 (inactive)
[3]
  growth sensitivity score: 40.9 (active)
[4]
  growth sensitivity score: -1.75 (inactive)

## CC(=O)OCC(CCn1cnc2cnc(N)nc21)COC(C)=O [Famciclovir] (stock concentration (mM, diluted 1:100): 10)
[1]
  CDA2-GFP sporulation assay sensitivity score: 0.31 (inactive)
[2]
  HIS4 meiotic recombination assay sensitivity score: -0.43 (inactive)
[3]
  growth sensitivity score: -0.2 (inactive)
[4]
  growth sensitivity score: -1.36 (inactive)

## COc1cc(C[C@@H](CO)[C@H](CO)Cc2ccc(O)c(OC)c2)ccc1O [Secoisolariciresinol] (stock concentration (mM, diluted 1:100): 10)
[1]
  CDA2-GFP sporulation assay sensitivity score: -0.44 (inactive)
[2]
  HIS4 meiotic recombination assay sensitivity score: -0.73 (inactive)
[3]
  growth sensitivity score: 0.75 (inactive)
[4]
  growth sensitivity score: -0.92 (inactive)

## CN1CCN(C2=Nc3ccccc3Oc3ccc(Cl)cc32)CC1 [Loxapine succinate] (stock concentration (mM, diluted 1:100): 11)
[1]
  CDA2-GFP sporulation assay sensitivity score: 2.27 (inactive)
[2]
  HIS4 meiotic recombination assay sensitivity score: 7.41 (active)
[3]
  growth sensitivity score: 6.01 (active)
[4]
  growth sensitivity score: 1.9 (inactive)

## CC(C)(C)NCC(O)c1ccc(O)c(CO)c1 (configuration not stated) [Salbutamol sulfate] (stock concentration (mM, diluted 1:100): 9.7)
[1]
  CDA2-GFP sporulation assay sensitivity score: -0.05 (inactive)
[2]
  HIS4 meiotic recombination assay sensitivity score: -0.65 (inactive)
[3]
  growth sensitivity score: -1.51 (inactive)
[4]
  growth sensitivity score: -0.62 (inactive)

## CCN1CCC[C@H]1CNC(=O)c1c(O)c(Cl)cc(Cl)c1OC [Raclopride] (stock concentration (mM, diluted 1:100): 10)
[1]
  CDA2-GFP sporulation assay sensitivity score: 0.74 (inactive)
[2]
  HIS4 meiotic recombination assay sensitivity score: -0.66 (inactive)
[3]
  growth sensitivity score: -1.88 (inactive)
[4]
  growth sensitivity score: 0.66 (inactive)

## CN1CCN(C2=Nc3cc(F)ccc3Cc3ccccc32)CC1 [Fluperlapine] (stock concentration (mM, diluted 1:100): 10)
[1]
  CDA2-GFP sporulation assay sensitivity score: 17.9 (active)
[2]
  HIS4 meiotic recombination assay sensitivity score: -1.76 (inactive)
[3]
  growth sensitivity score: 2.12 (active)
[4]
  growth sensitivity score: 0.57 (inactive)

## CC(c1cc2ccccc2s1)N(O)C(N)=O (configuration not stated) [Zileuton] (stock concentration (mM, diluted 1:100): 10)
[1]
  CDA2-GFP sporulation assay sensitivity score: -0.22 (inactive)
[2]
  HIS4 meiotic recombination assay sensitivity score: -2.31 (inactive)
[3]
  growth sensitivity score: 0.45 (inactive)
[4]
  growth sensitivity score: -0.81 (inactive)

## CC(C)(C)NC(=O)[C@@H]1C[C@@H]2CCCC[C@@H]2CN1C[C@@H](O)[C@H](Cc1ccccc1)NC(=O)[C@H](CC(N)=O)NC(=O)c1ccc2ccccc2n1 [Saquinavir mesylate] (stock concentration (mM, diluted 1:100): 8.8)
[1]
  CDA2-GFP sporulation assay sensitivity score: -0.34 (inactive)
[2]
  HIS4 meiotic recombination assay sensitivity score: -1.67 (inactive)
[3]
  growth sensitivity score: -2.2
[4]
  growth sensitivity score: 2.5 (active)

## COC(=O)CCc1ccc(OCC(O)CNC(C)C)cc1 (configuration not stated) [Esmolol hydrochloride] (stock concentration (mM, diluted 1:100): 9)
[1]
  CDA2-GFP sporulation assay sensitivity score: 0.86 (inactive)
[2]
  HIS4 meiotic recombination assay sensitivity score: 0.23 (inactive)
[3]
  growth sensitivity score: -2.29
[4]
  growth sensitivity score: -0.5 (inactive)

## O=C1c2cccc3c2[C@H](CCC3)CN1[C@@H]1CN2CCC1CC2 [Palonosetron hydrochloride] (stock concentration (mM, diluted 1:100): 10)
[1]
  CDA2-GFP sporulation assay sensitivity score: 8.71 (inactive)
[2]
  HIS4 meiotic recombination assay sensitivity score: 5.73 (active)
[3]
  growth sensitivity score: 2.17 (active)
[4]
  growth sensitivity score: -1.82 (inactive)

## COc1cc(OC)c(C(=O)CCCN2CCCC2)c(OC)c1 [Buflomedil hydrochloride] (stock concentration (mM, diluted 1:100): 8.9)
[1]
  CDA2-GFP sporulation assay sensitivity score: -0.24 (inactive)
[2]
  HIS4 meiotic recombination assay sensitivity score: -1.08 (inactive)
[3]
  growth sensitivity score: 0.38 (inactive)
[4]
  growth sensitivity score: 2.01 (active)

## C[C@@H]1CN(CCCn2c3ccccc3c3ccccc32)C[C@H](C)N1 [Rimcazole] (stock concentration (mM, diluted 1:100): 10.1)
[1]
  CDA2-GFP sporulation assay sensitivity score: 14.4 (active)
[2]
  HIS4 meiotic recombination assay sensitivity score: -2.16 (inactive)
[3]
  growth sensitivity score: 20.3 (active)
[4]
  growth sensitivity score: 89.4 (active)

## CS(=O)(=O)c1ccc(C2=C(c3ccccc3)C(=O)OC2)cc1 [Rofecoxib] (stock concentration (mM, diluted 1:100): 10)
[1]
  CDA2-GFP sporulation assay sensitivity score: 0.79 (inactive)
[2]
  HIS4 meiotic recombination assay sensitivity score: -1.67 (inactive)
[3]
  growth sensitivity score: -0.37 (inactive)
[4]
  growth sensitivity score: 0.04 (inactive)

## C[C@]12CCC(=O)C=C1CC[C@@H]1[C@@H]2CC[C@@]2(C)[C@H]1CC[C@]2(O)C(=O)CO [Cortodoxone] (stock concentration (mM, diluted 1:100): 10)
[1]
  CDA2-GFP sporulation assay sensitivity score: 5 (inactive)
[2]
  HIS4 meiotic recombination assay sensitivity score: 0.86 (inactive)
[3]
  growth sensitivity score: 6.84 (active)
[4]
  growth sensitivity score: -0.69 (inactive)

## CN(C)CCc1c[nH]c2ccc(C[C@H]3COC(=O)N3)cc12 [Zolmitriptan] (stock concentration (mM, diluted 1:100): 10)
[1]
  CDA2-GFP sporulation assay sensitivity score: -0.81 (inactive)
[2]
  HIS4 meiotic recombination assay sensitivity score: 0.22 (inactive)
[3]
  growth sensitivity score: -1.29 (inactive)
[4]
  growth sensitivity score: -0.77 (inactive)

## CN1CCC(=C2c3ccccc3C=Cc3ccccc32)CC1 [Cyproheptadine hydrochloride] (stock concentration (mM, diluted 1:100): 10)
[1]
  CDA2-GFP sporulation assay sensitivity score: 14 (active)
[2]
  HIS4 meiotic recombination assay sensitivity score: 6.95 (active)
[3]
  growth sensitivity score: 9.58 (active)
[4]
  growth sensitivity score: 3.38 (active)

## NC(=O)c1cccnc1 [Nicotinamide] (stock concentration (mM, diluted 1:100): 10)
[1]
  CDA2-GFP sporulation assay sensitivity score: 4.17 (inactive)
[2]
  HIS4 meiotic recombination assay sensitivity score: 0.03 (inactive)
[3]
  growth sensitivity score: -0.97 (inactive)
[4]
  growth sensitivity score: -0.49 (inactive)

## Nc1c2c(nc3c1CCC3)CCCC2 [Amiridine] (stock concentration (mM, diluted 1:100): 10)
[1]
  CDA2-GFP sporulation assay sensitivity score: 2.39 (inactive)
[2]
  HIS4 meiotic recombination assay sensitivity score: 1.51 (inactive)
[3]
  growth sensitivity score: 4.09 (active)
[4]
  growth sensitivity score: 4.93 (active)

## O=C(O)C[C@H](O)C[C@H](O)/C=C/c1c(C2CC2)nc2ccccc2c1-c1ccc(F)cc1 [Livalo] (stock concentration (mM, diluted 1:100): 5)
[1]
  CDA2-GFP sporulation assay sensitivity score: 0.3 (inactive)
[2]
  HIS4 meiotic recombination assay sensitivity score: -3.02 (inactive)
[3]
  growth sensitivity score: 32.2 (active)
[4]
  growth sensitivity score: 15.7 (active)

## CCN(CC)C(=O)C1(c2ccccc2)CC1CN (configuration not stated) [Milnacipran] (stock concentration (mM, diluted 1:100): 10)
[1]
  CDA2-GFP sporulation assay sensitivity score: 2.47 (inactive)
[2]
  HIS4 meiotic recombination assay sensitivity score: -0.19 (inactive)
[3]
  growth sensitivity score: -0.1 (inactive)
[4]
  growth sensitivity score: -0.02 (inactive)

## CN(CCOc1ccc(CC2SC(=O)NC2=O)cc1)c1ccccn1 (configuration not stated) [Rosiglitazone maleate] (stock concentration (mM, diluted 1:100): 7.6)
[1]
  CDA2-GFP sporulation assay sensitivity score: 1.38 (inactive)
[2]
  HIS4 meiotic recombination assay sensitivity score: 0.95 (inactive)
[3]
  growth sensitivity score: 2.19 (active)
[4]
  growth sensitivity score: 1.82 (inactive)

## CNCCCC12CCC(c3ccccc31)c1ccccc12 [Maprotilline hydrochloride] (stock concentration (mM, diluted 1:100): 10)
[1]
  CDA2-GFP sporulation assay sensitivity score: 0.21 (inactive)
[2]
  HIS4 meiotic recombination assay sensitivity score: 9.12 (active)
[3]
  growth sensitivity score: 86.6 (active)
[4]
  growth sensitivity score: 2.3 (active)
